Compound activity (PubChem BioAssay)
Only some compounds are listed: those with a hit (about 21% of all), similar ones and a draw of the others.
Shiga toxin inh = Shiga toxin inhibition; inhibition, % at 38.7 µM; AID 2315; Vero cells, Shiga toxin protein synthesis inhibition reporter; 290,000 tested, 9.2% active; in the data active means inhibition mostly above about 28%, no sharp cut-off; inactive means mostly below about 43%; further: 0% is about no effect
Cycloheximide cs = counter-screen for Shiga toxin inhibitors: cycloheximide protein synthesis inhibition; AID 2314; 300,000 tested, 12% active; cell reporter, cycloheximide protein synthesis inhibition counterscreen; max response, %; in the data active means max response mostly above about 13%, no sharp cut-off; inactive means mostly below about 14%; further: read at 38.3 µM for the half of the compounds with a filed dose; 0% is about no effect
AMA1-RON2 inh = disrupts binding of P. falciparum AMA1 to RON2; 360,000 tested, 0.2% active; AID 720542; AlphaScreen AMA1-biotinylated RON2 peptide binding; Potency, µM (series often up to 58.2 µM), for the others: at the highest dose activity change, negative = inhibition, actives largely listed as inhibitors;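 further: potency means the concentration at half of the fitted maximal effect; 0% = vehicle wells and -100% = peptide control; nearly all actives have a fitted effect of over 45% in size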
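AMA1 (3D7) with his tag at 25 nM final met compounds first, then biotinylated RON2 peptide at 25 nM; detection used donor plus acceptor beads, 10 µg/mL apiece, read by AlphaScreen after 30 min at room temperature.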
Pf growth 48h = P. falciparum growth inhibition at 48 hours (one generation); P. falciparum luciferase growth in erythrocytes, 48 h; AID 504832; 310,000 tested, 5.9% active; Potency, µM (top dose mostly 28.7 µM), inactives show at the top dose activity change, negative = inhibition, hits mostly inhibitors; further: potency means the concentration at half of the fitted maximal effect; on the % scale 0 is the no-effect control and ±100 the full control effect
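Luminescence readout; reporter = integrated firefly luciferase in P. falciparum. RBC culture at 2% hematocrit, 0.1% parasitemia final, 37 C/5% CO2; decreased signal taken as growth inhibition.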
HCV inhibitor = blocks hepatitis C virus; AID 651820; Huh7.5.1 HCVcc-Cre infection, luciferase reporter, 44 h; 340,000 tested, 3.4% active; Potency, µM (titrated, usually from 41.8 µM), inactives show at the top dose activity change, negative = inhibition, usual class: inhibitors; further: potency means the concentration at half of the fitted maximal effect; on the % scale 0 is the no-effect control and ±100 the full control effect
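HCVcc-Cre virus at an moi near 0.5 was added right after compound to cells cultured 4 h from seeding (1,000 cells/well). Luciferase activity was determined 44 h later, 15 min after substrate addition at RT.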
Pf growth 96h = P. falciparum growth inhibition at 96 hours | P. falciparum luciferase reporter growth, 96 h | Potency, µM (series often up to 28.7 µM), for the others: at the highest dose activity change, negative = inhibition, most hits filed as inhibitors | 320,000 tested, 6.9% active | AID 504834; further: potency means the concentration at half of the fitted maximal effect; on the % scale 0 is the no-effect control and ±100 the full control effect
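Two-generation exposure (96 h) targets delayed-death phenotype. Reporter parasites carrying integrated firefly luciferase, in red cells at 2% hematocrit and 0.05% parasitemia final, kept at 37 C, 5% CO2; luminescence loss indicates inhibition.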
The depositor's hits bear a star; i = inactive; ? = inconclusive; . = no result shown; [ ] = another dose, or the depositor's remark. Unless noted, the call rests on the fitted dose curve; in most records, active means well fitted curve in the direction sought with a large enough effect; inconclusive means small, poorly fitted or top-dose-only effect, or another doubt; inactive means no such curve, though single readings can be large; an effect the other way counts as inactive or inconclusive.

SMILES	Shiga toxin inh	Cycloheximide cs	AMA1-RON2 inh	Pf growth 48h	HCV inhibitor	Pf growth 96h
Cc1ccc(S(=O)(=O)N2CCOCC2)cc1NC(=O)COc1ccc(C(=O)c2ccccc2)cc1	.	.	-3.8%	?	10µM*	?
COCc1cc(C)nc(SCC(=O)Nc2cccc3cccnc23)c1C#N	-4.7	-3.3	105.2%	15.4%	12.5%	11.7µM*
COc1cccc(-c2noc(C3CCCN(C(=O)CC(C)(C)C)C3)n2)c1 (configuration not stated)	16.4	1.0	-1.4%	-17.0%	10µM*	i
C=CCn1c(C)cc(C(=O)COc2ncnc3sccc23)c1C	119.5	39.8*	-6.3%	131.5%	10.4%	-26.3%
O=[N+]([O-])c1ccc2nc(-c3ccccc3)n(OCc3ccc(Cl)cc3)c2c1	17.8	18.0*	-22.1%	30.3%	?	13.1µM*
COc1ccc(/C=C2\CC/C(=C\c3ccc(OC)c(OC)c3)C2=O)cc1OC	1.8	8.2	?	-12.5%	?	?
CCn1nc(C)c(/C=N/NC(=O)Cn2nccc2C)c1C	71.7*	37.4*	104.0%	108.0%	10.4%	100.1%
COc1ccc(C(CCN(Cc2ccc(OC)c(OC)c2)C(C)=O)C(C)C)cc1 (configuration not stated)	16.7	-4.4	-10.3%	?	-12.5%	?
O=C(CN1C(=O)c2ccccc2S1(=O)=O)Nc1cc(S(=O)(=O)N2CCCCC2)ccc1Cl	.	.	0.0%	-11.9%	-10.3%	?
CCOC(=O)C1=C(N)n2c(s/c(=C\c3ccco3)c2=O)=C(C(=O)OC(C)C)C1c1ccco1 (configuration not stated)	8.7	-2.0	?	2.94µM*	?	?
O=C(Cc1ccc(Cl)cc1)Nc1ccc(N2CCCC2)cc1	6.4	4.9	-4.4%	15.9%	0.3%	.
O=C1Nc2cc(Cl)cnc2N2CCCC12 (configuration not stated)	-15.4	-1.9	0.0%	-25.4%	?	4.15µM*
Cc1ccc(-c2nnc(SCC(N)=O)n2C)cc1	-23.5	3.3	-2.3%	19.3%	3.0%	?
CC1CCN(CC(=O)NCc2ccccc2)CC1	-16.0	-2.6	-0.2%	-4.9%	6.3%	.
CC(=O)c1ccc(OCC(=O)NC(=O)NC2CCCCC2)cc1	2.6	0.9	3.7%	-9.4%	-29.8%	-18.7%
O=C(Nc1ccn(CCCN2CCN(c3ccccn3)CC2)c(=O)n1)OCc1ccccc1	.	.	5.0%	.	-68.6%	.
Cc1cc(Cl)ccc1NC(=S)N(CCCN1CCOCC1)Cc1cccs1	-4.9	-3.0	-23.2%	?	-2.8%	11.7µM*
COc1ccc(CNC(=O)C(CCSC)NS(=O)(=O)c2ccccc2F)cc1 (configuration not stated)	-8.3	0.3	22.5%	-11.4%	-16.8%	8.2%
O=C(NCC(=O)N1CCC(N2CCCCC2)CC1)C1CCCCC1	-6.1	-2.5	-16.5%	8.9%	11.2%	1.17µM*
CC(=NNC(=O)c1ccncc1)c1cccc(Br)c1	.	.	20.8%	.	3.3%	.
COC(=O)CN(c1ccc(C(C)C)cc1)S(=O)(=O)c1c(C)[nH]c(=O)[nH]c1=O	-21.8	-3.6	4.6%	.	-0.7%	9.28µM*
O=C(/C=C/[C@H]1O[C@@H](n2cnc3c(NC(=O)c4ccccc4)ncnc32)[C@H](O)[C@@H]1O)NCc1cccs1	.	.	-2.0%	.	.	.
CCc1nc2c(OCc3ccc(C#N)cc3)cccn2c1N(C)C(=O)c1cccs1	.	.	0.0%	.	.	.
COc1ccc(Cl)cc1NC(=O)CN(C)C(C)C(=O)NCC1CCCCC1 (configuration not stated)	-4.0	-3.5	15.5%	-18.2%	-23.7%	?
O=C(O)Cn1c(-c2ccccc2)nc2ccccc21	11.7	-1.8	0.7%	31.4%	2.7%	-99.8%
SMILES	Shiga toxin inh	Cycloheximide cs	AMA1-RON2 inh	Pf growth 48h	HCV inhibitor	Pf growth 96h
COc1cccc(-c2cn(-c3cccc(C(F)(F)F)c3)c(=S)[nH]2)c1	-3.4	12.9	53.0%	10.4µM*	?	?
COc1ccc(/C=N/NC(=O)c2ccc(NC(=O)c3cccc([N+](=O)[O-])c3)cc2)c(OC)c1	20.4	12.7	5.2%	?	?	40.3%
COc1ccc(NC(=S)NCCCCCC(=O)C[N+](=O)[O-])cc1	30.2	9.1	1.3%	?	0.3%	?
CCOC(=O)C(C)Sc1nc(-c2ccccn2)ncc1OC (configuration not stated)	1.5	11.7	62.8%	13.1µM*	?	3.29µM*
COc1ccc(OC)c(NC(=O)NNC(=O)COc2ccc(F)cc2F)c1	-7.5	-2.0	34.8%	35.0%	10.9%	56.6%
COc1cc2[nH]c(=S)nc(NCc3ccc(Cl)cc3)c2cc1OC	17.9	5.2	94.2%	11.7µM*	?	?
Cc1ccc(S(=O)(=O)N2CCN(C(=O)COC(=O)CCOc3ccccc3)CC2)c(C)c1	.	.	-8.6%	-23.8%	20.4%	-7.6%
COc1ccc(N2CCN(C(=O)C3Cc4ccccc4CN3C(=O)c3ccco3)CC2)cc1 (configuration not stated)	.	.	-7.5%	8.28µM*	12.0%	?
Cc1nc(N2CCC(C)CC2)c2c(C)c(C(=O)Nc3ccc4c(c3)OCCO4)sc2n1	-8.1	-2.9	-11.8%	?	3.5%	?
O=C(N/N=C/c1ccccc1O)c1cccc(C(F)(F)F)c1	47.6*	16.4	59.7%	?	3.98µM*	?
O=C1C(=O)c2cccc3cccc1c23	-3.3	-1.2	0.8%	10.4µM*	13.9%	6.57µM*
CC(=O)NC(c1ccc2ccccc2c1)c1ccc2cccnc2c1O (configuration not stated)	-21.1	-1.2	-6.5%	?	2.51µM*	317.7%
O=C(c1ccc(CN2CCc3ccccc3C2)cc1)N1CCN(c2ccccc2)CC1	6.2	-4.1	9.9%	23.4%	-6.8%	12.8%
COc1cccc(/C=C/C(=O)OCC(=O)c2c[nH]c3ccccc23)c1OC	31.7	10.7*	-7.5%	?	?	-89.7%
COCCN(C(=O)c1ccc(C)o1)c1c(N)n(CC(C)C)c(=O)[nH]c1=O	.	.	-18.7%[11.6 µM]	-23.8%	24.6%	-22.2%
Cc1ccc(-c2cc(C(=O)N3CCOCC3)c3cc(C)ccc3n2)cc1	26.6	21.0*	-28.2%	-22.8%	?	52.1%
COc1ccc(C2CC(=O)Oc3c(C(CCN4CCOCC4)c4ccc5c(c4)OCO5)c(OC)cc(OC)c32)cc1 (configuration not stated)	-7.6	-6.9	.	.	.	.
CS(=O)(=O)c1sc(C#N)c2c1C(=O)CC(c1ccccc1)C2 (configuration not stated)	-6.6	-4.7	0.0%	11.7µM*	?	?
COc1ccccc1OCc1csc(NC(=O)c2ccco2)n1	98.0*	53.1*	0.0%	90.9%	-8.0%	175.8%
CCOP(=O)(c1ccccc1)c1nc(-c2ccc(F)cc2)oc1N1CCCCC1 (configuration not stated)	-20.8	-3.0	-9.9%	9.28µM*	-22.5%	-6.4%[5.75 µM]
COc1ccc(OC)c(-c2ccc(C(=O)O)o2)c1	i	15.8	.	.	.	.
COCCCNc1nc(=S)[nH]c2cc(OC)c(OC)cc12	32.2	7.1	-13.9%	-2.1%	-27.6%	86.7%
